High-throughput results deposited in PubChem by National Center for Advancing Translational Sciences (NCATS).
VACV mCherry inh = inhibitors of vaccinia virus infection (mCherry reporter signal); hit rate 0.63% among 310,000; Potency, µM (highest dose often 36.5 µM), for inactives: at the highest dose activity change, negative = inhibition, hits mostly inhibitors; Vaccinia virus mCherry reporter infection, fluorescence; calls by dose curve; tested in A549 cells; also: potency is read from the fitted curve at half-maximal effect; nearly all actives have a fitted effect of over 35% in size
HCV inhibitor = inhibitors of hepatitis C virus infection; Potency, µM (highest dose often 41.8 µM), without a hit: at the highest dose activity change, negative = inhibition, hits mostly inhibitors; Huh7.5.1 HCVcc-Cre infection, luciferase reporter, 44 h; hit rate 3.4% among 340,000; AID 651820; also: potency is read from the fitted curve at half-maximal effect
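Cells (1,000/well) were plated 4 h before compound, then infected with HCVcc-Cre virus (~0.5 moi). After 44 h further culture, infection was read as luciferase luminescence following a 15 min substrate incubation at room temperature.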
HCMV inh = human cytomegalovirus inhibition; HFF cells, HCMV-luciferase reporter, 72 h; stronger effect = lower value; activity change, negative = inhibition, % at 57.5 µM; hit rate 4.5% among 410,000; AID 1259415; in the data active = activity change below about -60%; inconclusive = no clear call, values can overlap the other calls; inactive = above about -39%
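Screen run at 2 compound doses on HFFs infected with reporter HCMV, MOI 1 PFU/cell. Luciferase activity from cell lysates at 72 h post infection gave inhibition relative to buffer-only and Salinomycin wells.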
VACV Venus inh = vaccinia inhibition (Venus reporter); Vaccinia virus Venus reporter expression, fluorescence; Potency, µM (doses to about 36.5 µM), for the others: at the top dose activity change, negative = inhibition, most hits filed as inhibitors; hit rate 0.46% among 330,000; AID 720580; calls by dose curve; tested in A549 cells; also: potency is read from the fitted curve at half-maximal effect; nearly all actives have a fitted effect of over 30% in size
FMDV antiviral = foot and mouth disease virus antiviral activity. FMDV antiviral cell-based qHTS. Potency, µM (highest dose often 57.9 µM), for inactives: at the top dose activity change, negative = inhibition, hits mostly inhibitors. hit rate 1.2% among 410,000; calls by dose curve; tested in HEK293T cells; also: read-out not given here; potency is read from the fitted curve at half-maximal effect; nearly all actives have a fitted effect of over 45% in size
Sm TGR block = S. mansoni TGR enzyme inhibition; Q962Y6; purified TGR, DTNB reduction, TNB absorbance 405 nm; Potency, µM (titrated, usually from 114 µM), without a hit: at the highest dose activity change, negative = inhibition, usual class: inhibitors; hit rate 3% among 360,000; AID 485364; also: potency is read from the fitted curve at half-maximal effect; nearly all actives have a fitted effect of over 60% in size
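Kinetic colorimetric format: TGR-catalysed, NADPH-driven DTNB reduction monitored via TNB absorbance. Enzyme dispensed at 20 nM; compound exposure 15 min at room temperature before reaction start.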
* = called active by the depositor; i = inactive; ? = inconclusive; / = no result shown; [ ] = remark or other dose. An excerpt weighted towards active compounds, which were near 9.3% of everything screened. Unless noted, calls follow the shape of the dose curve; as a rule, active = well fitted curve in the direction sought with a large enough effect; inconclusive = small, poorly fitted or top-dose-only effect, or another doubt; inactive = no such curve, though single readings can be large; an effect the other way counts as inactive or inconclusive. % is scaled to controls: 0 for no effect and ±100 for the full control effect.

SMILES	VACV mCherry inh	HCV inhibitor	HCMV inh	VACV Venus inh	FMDV antiviral	Sm TGR block
O=C(COc1cccc(C(F)(F)F)c1)Nc1ccc(S(=O)(=O)N2CCCC2)cc1	/	11µM*	18	/	?	1%
CC(=O)Nc1ccc(S(=O)(=O)NC(C)C(=O)NCC(c2ccco2)N2CCCCC2)cc1 (configuration not stated)	/	18%	0	/	0%	2%
Cc1ccccc1Cn1nc(C)c(NC(=O)c2cc3nc(-c4ccco4)cc(C(F)(F)F)n3n2)c1C	/	?	-5	?	?	-23%
N#Cc1c(NCc2ccccc2)ccnc1NCc1cccnc1	?	7.1µM*	-80*	?	-15%	-2%
COc1ccc(CCNC(=O)CS(=O)(=O)c2cn(CC(=O)N3CCOCC3)c3ccccc23)cc1OC	/	16%	-13	/	-7%	25µM*
COc1ccc(-n2nnnc2/C=C/Nc2cc(C(F)(F)F)ccc2OC)cc1	/	?	33	/	-15%	7%
CC(=O)N1CCN(C(=O)c2ccco2)CC1	-19%	2%	-21	8%	0%	-11%
COc1ccc(/C=C/C(=O)OCC(=O)N2c3ccccc3CC2C)cc1OC (configuration not stated)	-2%	/	34	-9%	-21%	/
COCCCNC(=O)CCCn1c(SCC(=O)c2ccc(F)cc2)nc2c(sc3ccccc32)c1=O	-1%	/	0	-1%	10%	-12%
CCOC(=O)C1=C(C)NC(C)=C(C(=O)OCC)C1C(=O)OCC(=O)NCc1ccccc1OC	-29%	?	-23	-19%	22%	/
O=C(Nc1cccc(S(=O)(=O)c2cccc(NC(=O)c3ccco3)c2)c1)c1ccco1	7%	11µM*	-69*	-14%	35µM*	1%
Cc1nn(Cc2ccc(Cl)c(Cl)c2)c(C)c1NC(=O)c1cc(-c2ccco2)on1	/	?	?	/	?	45µM*
CCCCN(C(=O)C1CC(=O)N(c2ccc(OC)cc2OC)C1)c1c(N)n(CC(C)C)c(=O)[nH]c1=O (configuration not stated)	0%	10%	-39	4%	-9%	-18%
N#C/C(=C\c1ccco1)Sc1nc2ccccc2s1	/	-27%	141	/	30%	40µM*
COc1cc(-c2nc(-c3cccc(Cl)c3)c(-c3ccccc3)[nH]2)cc(OC)c1OC	-25%	/	-33	-14%	-17%	2%
O=[N+]([O-])c1ccc(NN=CCCc2ccccc2)nc1	-19%	?	0	-13%	15%	/
Cc1nn2c(NCc3ccccn3)cc(C(C)(C)C)nc2c1-c1ccccc1	/	2.5µM*	-97*	/	?	-21%
C/C(=N\Nc1cccc2cccnc12)c1ccc[nH]1	-17%	6%	220	-19%	0%	-5%
C[C@@]12C(=O)Nc3cc(F)ccc3C(=O)N1[C@H]1c3cc(Br)ccc3OC[C@@H]1[C@@H]2c1ccccc1	-14%	?	-31	-30%	?	/
CCCc1nc2ccccc2c(=O)n1-c1ccc(C(=O)OCC)cc1	i	23%	-14	3%	-14%	-6%[57.1 µM]
CCOC(=O)c1ccccc1NC(=O)CN1C(=O)CCS(=O)(=O)c2ccccc21	/	8%	-10	-16%	54%	40µM*
CCOc1ccc(C)cc1S(=O)(=O)n1ccc(C)n1	/	4%	?	-16%	-2%	1%
COc1cc(/C=N/Nc2ccc(F)cc2F)cc(OC)c1O	-21%	2%	26	-9%	10%	25µM*
CCCCNC(=S)N(C)/N=C/c1c(F)cccc1F	-15%	?	-90*	-8%	-3%	-3%
O=C(c1c(Cl)nc2sccn12)N(C(=O)c1c(Cl)nc2sccn12)c1ccc(Cl)cn1	8%	-15%	58	13%	/	5%
SMILES	VACV mCherry inh	HCV inhibitor	HCMV inh	VACV Venus inh	FMDV antiviral	Sm TGR block
O=C(CN1CCN(c2ccc(O)cc2)CC1)Nc1cc(S(=O)(=O)N2CCCCC2)ccc1Cl	-16%	10µM*	-74*	-6%	0%	-17%
O=C(CCS(=O)(=O)c1nc(-c2cccs2)cc(C(F)(F)F)n1)Nc1ccc(OC(F)(F)F)cc1	-12%	/	38	2%	-19%	-6%
COc1cc(NC(=O)COc2ccc(-n3ccnc3)cc2)cc(OC)c1	-1%	?	-87*	-11%	?	-7%
Cc1[nH]c2ccccc2c1/C=N/NC(=O)c1cc(-c2cccs2)[nH]n1	/	11µM*	?	/	-7%	4%
CCCn1nnc(NC(=O)c2ccc(-c3cccc(Cl)c3)o2)n1	/	?	6	/	39%	-39%
CC1OC2CC(=O)OC2C2=C1C(=O)c1c(O)cccc1C2=O (configuration not stated)	/	/	-106*	/	/	/
COc1cc2cc(C(=O)Nc3ccc4c(c3)OCCO4)[nH]c2cc1OC	/	?	-68*	/	?	-6%
Cn1nnc2cc(C(=O)NCc3ccco3)ccc21	-20%	25%	-5	-11%	8%	40µM*
CC(C)n1cc(NC(=O)COc2ccccc2Cl)cn1	-9%	6%	-61*	3%	23%	-1%
COc1ccc(N2CCN(C(=O)c3sc4nc(-c5ccc(F)cc5)cn4c3C)CC2)cc1	-3%	8%	12	-15%	-30%	5%
CN(C)c1ccc(C(=O)N2CCN(c3cc(C(F)(F)F)nc4ccccc34)CC2)cc1	-8%	?	12	-26%	?	-2%
CCCCC1=CC2=CC(=O)C(C)(OC(=O)CC)C(=O)C2=CN1C1CCCC1 (configuration not stated)	i	1%	9	-5%	-15%	-14%
CCOC(=O)c1nc(Nc2ccccc2OC)c2ccccc2n1	20%	/	-14	33%	0%	-5%
Cc1ccc(N2CC(C(=O)Nc3ccc(S(=O)(=O)N4CCOCC4)cc3)CC2=O)cc1Cl (configuration not stated)	-15%	10%	0	-18%	-17%	-8%
N#Cc1ccccc1Cn1cc(/C=N/Nc2ccc([N+](=O)[O-])cn2)c2ccccc21	-5%	2.5µM*	-29	1%	-25%	0%
Cc1nc(N2CCN(C(=O)c3ccco3)CC2)c2oc3ccccc3c2n1	?	?	20	?	?	?
O=C(Nc1cccc(S(=O)(=O)N2CCOCC2)c1)c1ccc(N2CCOCC2)c([N+](=O)[O-])c1	-13%	?	?	-23%	?	-7%
COc1ccc(C2=CC3=C(Br)C(=O)C(C)(OC(=O)c4cccs4)C(=O)C3=CO2)cc1 (configuration not stated)	-5%	-23%	23	-18%	-11%	/
N#CCC(=O)Nc1ccc(C(=O)OCC(=O)Nc2cc(-c3ccccc3)nn2-c2ccccc2)cc1	-23%	/	?	-13%	-23%	/
COC(=O)[C@H](CC(C)C)NS(=O)(=O)N(Cc1ccccc1)[C@@H](CC(C)C)C(=O)OC	?	-2%	25	-30%	-18%	-3%
CC(C)CNC(=O)c1coc(=O)c(Br)c1	/	?	-77*	/	?	-9%
CCOc1ccccc1C(=O)NCC(=O)N(C)Cc1ccccc1C	/	5%	-16	/	-16%	-12%
O=C(Cc1ccc(Cl)cc1)Nc1ncc([N+](=O)[O-])s1	-18%	-11%	9	-18%	-2%	?
